Our source for the growth values is PubChem BioAssay (NCI).

This is part of a sample that, as a whole, favours compounds with a hit. Of some 83,000 tested, about 20% had one in any assay.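 The endpoint reported here, percent growth, reads 100 for growth as untreated, 0 for no net growth and -100 for all cells dead.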 Unmarked numbers belong to inactive results. The source made the active and inactive calls.

This test deals with SNB-75 CNS. Description: NCI-60 one-dose screen, 48 h (100 = growth as untreated, 0 = no growth, -100 = all killed). The note with it: 10 µM unless noted. The procedure:
Growth inhibition of the SNB-75 human tumor cell line is measured as a screen for anti-cancer activity. Cells are grown in 96 well plates and exposed to the test compound for 48 hours. Compounds are tested at a single concentration, which is 10^-5 M for most compounds. The reported endpoint is percent growth (GI% or GIPRCNT), where numbers from 0 - 100% represent growth inhibition, and numbers from -100% - 0 represent cell death. For example, a value of 40 represents 60% growth inhibition. A value of 0 means no net growth occurred over the course of the experiment. A value of -40 indicates 40% of cells at the beginning of the experiment died by the end of the experiment. A value of -100 means all cells are dead at the end of the experiment.
NCI-60 Human Tumor Cell Lines Screen was performed using the standard one-dose NCI protocol, which is described in more detail at https://dtp.cancer.gov/discovery_development/nci-60/default.htm.
Compounds with GIPRCNT values below 10 were considered active. Activity score was based on GIPRCNT using the following formula: […]
Score is 0 for GIPRCNT values of 100 or above, 50 for GIPRCNT values of 0, and 100 for GIPRCNT values of -100.
Take `O=c1[nH]c(=S)[nH]c(O)c1/C=C1\C=Nc2ccccc21`: the growth is 71.8%.

For `C=C(NC(=O)[C@H](C(C)C)N(C)c1cccc2[nH]ccc12)C(=O)OC`, the growth was 105%.

With `CCCCCCCCCCCCCCCCCC1=NCCN1CS(=O)(=O)O`, the growth was 60.9%.

As to `CC(=O)N(N=O)c1ccc([N+](=O)[O-])cc1Cl`, the growth was 81.2%.

In the case of `CCCCCCCCCCCCOC(=O)/C=C\C(=O)NC(N)=O`, the growth was 81.5%.

As to `COc1ccc(-c2nc(Nc3nc4ccccc4[nH]3)nc(N)c2C#N)cc1`, the growth is 84.9%.

Consider `Cc1ccc2c(O)c(O)cc(NC(C)CCCN)c2n1` (stereo not given), for which the growth is 108%.

Regarding `CCCCCCCCCCCCc1ccc([N+](CC)(CC)CC)cc1`, the growth was 33.5%.

Turning to `CCNc1nnc(COc2ccc(CNC(=O)CCCC/C=C/C(C)C)cc2OC)o1`, the growth was 86.2%.

Take `COc1cccc2c1nc1cccc(OC)c1[n+]2[O-]`: the growth is 58.3%.

On to `CCC(C)(C)c1ccc(OCCCCCCN2CCN(c3ccc(C)c(Cl)c3)CC2)cc1`, for which the growth is 92.2%.

For `CC[C@H](Nc1ncnc2nc[nH]c12)c1nc2cccc(NCc3ccc(C(=O)NO)nc3)c2c(=O)n1-c1ccccc1`, the growth was 5.43% (active).

As for `COc1cc2cc3cc4cc(OC)c(OC)cc4c(C)[n+]3cc2cc1OC` (tested in a mixture with another compound), the growth was 73.1%.

As for `BrCCCOc1ccc(Oc2ccc(OCCCBr)cc2)cc1`, the growth was 86.6%.

Regarding `Cn1cnc2nc[nH]c2c1=S`, the growth was 79.2%.

Take `CCOC(=O)CCCCCCCCC(=O)OCC`: the growth is 102%.

`CN1C(=O)C(=Cc2coc3ccc(Br)cc3c2=O)C(=O)N(C)C1=O`: the growth was 105%.

With `COc1cc(-c2nc3c(c(C)nc4c3nnn4-c3ccccc3)c(=O)o2)cc(OC)c1OC`, the growth is 89.6%.

On to `Cn1c2c(cc(S(=O)(=O)c3ccccc3)c1=O)CCc1c-2cnn1-c1ccc(Cl)cc1`, for which the growth is -54.3% (active).

Take `OCC(O)C(O)CC1SCCS1` (stereo not given): the growth is 94.7%.

Consider `CC(=O)CC(=O)OC/C=C(/C)CCC=C(C)C`, for which the growth was 105%.

Take `O=C(Nc1cccc(Cn2c(=O)[nH]c3ccc(Oc4ncccn4)cc3c2=O)c1)c1cc(Cl)cc(Cl)c1`: the growth was 42.6%.

As to `CC1CCCCC[N+]12CCCC2` (stereo not given), the growth was 95%.

Consider `O=C(CCCC(=O)Nc1ccc(Cn2nnc3cc(Cl)c(Cl)cc32)cc1)Nc1ccc(CN2N=NC3C=C(Cl)C(Cl)=CC32)cc1` (stereo not given), for which the growth is 70.3%.

With `Cc1ccc([C@@H]2C[C@H](O)Cc3ccccc3N2)s1`, the growth was 98.4%.

Consider `COC(=O)[C@@H]1[C@H](O)[C@H](C)[C@H](O)[C@H](C)/C=C\C=C(C)C(=O)Nc2c(C)c(OC(C)=O)c3c(c2O)C(=O)C(C)=C2OCOC(=C23)C(C)=C[C@@](C)(O)[C@H](O)[C@@H](C)[C@H]1OC(C)=O`, for which the growth was 86.6%.

Turning to `COc1ccc(Cn2cc3c(c2-c2ccc(O)cc2)CCc2cnoc2-3)cc1`, the growth is 19.1%.

With `CCOC(=O)NNc1[nH]c(-c2ccc(OC)cc2)cc1C#N`, the growth is 124%.

As to `COC(=O)C(C(=O)OC)C(Br)C(Br)C(Br)c1ccccc1` (stereo not given), the growth is 87.4%.

As to `CC(=O)Oc1cc2ccccc2cc1C(C)C`, the growth is 92.3%.

Take `CCOC(=O)C1CCCN1C(=O)C1(NC(C)=O)CCCC1` (stereo not given): the growth is 95.7%.

As for `Oc1ccc(Br)cc1/C=N/NC(=S)NC12CC3CC(CC(C3)C1)C2`, the growth is 53.3%.

On to `COC(c1ccccc1)C(Br)C(=O)c1ccccc1` (stereo not given), for which the growth is 86.5%.

Regarding `CC1(c2ccc(Br)cc2)NC(=O)NC1=O` (stereo not given), the growth is 99.3%.

In the case of `O=C(/C=C\c1ccc(NCc2ccc(C(=O)O)cc2)cc1)CCl`, the growth is 91.1%.

Take `O=C(/C=C1\C(=O)N(Cc2ccc([N+](=O)[O-])cc2)c2ccccc21)c1ccc(OCCN2CCCCC2)cc1`: the growth was 22.3%.

For the compound `COc1cccc(NC(=O)NCCNc2nccc(-c3c(-c4ccc(F)cc4)nc4sccn34)n2)c1`, the growth is 48.3%.

As for `CC(C)OCC1CO1` (stereo not given), the growth is 92.7%.

Turning to `COc1ccccc1CNCCCN1C(=O)c2ccc3c4c(ccc(c24)C1=O)C(=O)N(CCCNCc1ccccc1OC)C3=O`, the growth was -95.7% (active).

For the compound `CCOC(=O)C(C)C(C)(O)c1ccccc1` (stereo not given), the growth is 87.5%.
